# SUMO HTRF inh: blocks human SUMOylation mediated by UBC9 | P63279 | HTRF SUMOylation assay, SAE1/SAE2 + UBC9, in vitro | inhibition, % at 35 µM | actives 0.36% (n = 290,000); in the data active = inhibition above about 50%, passing the limit was not always enough
# Target sequence (P63279 whole entry, looked up): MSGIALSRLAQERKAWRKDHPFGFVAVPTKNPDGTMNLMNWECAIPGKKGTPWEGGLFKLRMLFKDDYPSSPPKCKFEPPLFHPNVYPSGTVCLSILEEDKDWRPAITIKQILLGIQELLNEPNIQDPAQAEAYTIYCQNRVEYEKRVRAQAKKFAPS
# SIRT5 inh: blocks human SIRT5 desuccinylation of peptide. inhibition, % at 15 µM. Q9NXA8. actives 1.1% (n = 330,000). Purified SirT5, succinyl-peptide AMC, trypsin-coupled fluorescence. AID 652115; in the data active = inhibition above about 15%
# Target sequence (Q9NXA8 whole entry, looked up): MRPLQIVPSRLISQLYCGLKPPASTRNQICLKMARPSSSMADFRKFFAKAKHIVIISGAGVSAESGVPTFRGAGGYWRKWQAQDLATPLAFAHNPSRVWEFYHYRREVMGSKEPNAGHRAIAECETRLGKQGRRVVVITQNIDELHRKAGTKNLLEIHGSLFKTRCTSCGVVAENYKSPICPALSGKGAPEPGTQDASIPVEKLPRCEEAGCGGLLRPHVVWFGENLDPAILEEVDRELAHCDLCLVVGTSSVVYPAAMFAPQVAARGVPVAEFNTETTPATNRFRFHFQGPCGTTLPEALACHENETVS
# NSD2 HMT inh: NSD2 (human) methyltransferase inhibition; O96028; NSD2 peptide methylation, AlphaScreen, 120 min; inhibition, % at 12.5 µM; actives 0.54% (n = 310,000); AID 743445; in the data active = inhibition above about 50%
# CASP6 VEID inh: caspase-6 (human) enzyme inhibition. inhibition, % at 12.5 µM. P55212. purified caspase-6, Z-VEID-R110 cleavage fluorescence. actives 0.53% (n = 350,000);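 active = mean inhibition across replicates at least about 35%, with every replicate also reaching that limit, limit read from the data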;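 note: 0% = median of neutral control wells and 100% = no fluorescence left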
# * hit, by the source's call; . = not tested or not shown; ! = not active in a repeat. The list is not random: actives were taken first. Their share in the collection is about 1.6%.
SMILES,SUMO HTRF inh,SIRT5 inh,NSD2 HMT inh,CASP6 VEID inh
O=C(O)c1ccc(NS(=O)(=O)/C=C/c2ccccc2)cc1O,40,0,4,44*
COc1ccc(CN(C)C[C@@H]2Oc3ccc(NC(=O)NC4CCCCC4)cc3CC(=O)N([C@H](C)CO)C[C@@H]2C)cc1,.,15*,.,-2
CC(CN1CCCC1)OC(=O)c1ccccc1Cl (stereo unspecified),-3,18*,1,-6
Cc1csc(NC(=O)c2ccco2)c1C(=O)c1ccccc1,16,-2,0,0
CCOc1cc(/C=C\c2nc(O)c([N+](=O)[O-])c(=O)[nH]2)ccc1OC(C)C,13,15,-1,1
Cn1nccc1NC(=O)Nc1ccccc1,28,.,-3,.
Cc1[nH]n(-c2ncc(-c3ccc(Cl)cc3)s2)c(=O)c1C(c1ccc(Cl)cc1)C(C#N)C#N (stereo unspecified),70*,.,.,.
CO[C@H]1CN(C)C(=O)c2cccc(C#N)c2OC[C@@H]2O[C@@H](CC[C@H]2OC)CCN(C)C(=O)[C@H]1C,.,0,.,-100
COc1cccc(S(=O)(=O)N(C)C[C@H]2Oc3cc(C4=CCCC4)ccc3S(=O)(=O)N([C@@H](C)CO)C[C@H]2C)c1,.,21*,.,3
C[C@H]1CN([C@@H](C)CO)S(=O)(=O)c2ccc(C#Cc3ccccc3)cc2O[C@H]1CN(C)C(=O)C1CC1,.,4,.,2
C[C@@H]1CN([C@H](C)CO)C(=O)c2cc(NC(=O)c3ccncc3)ccc2O[C@@H](C)CCCCO[C@@H]1CN(C)S(=O)(=O)c1ccc(F)cc1,.,4,.,-3
COc1ccc(S(=O)(=O)Nc2ccc3c(c2)C(=O)N([C@H](C)CO)C[C@H](C)[C@H](CN(C)Cc2ccc(-c4ccccc4)cc2)O3)cc1,.,0,.,2
CCOc1ccc(-n2c(=S)sc3c(=O)[nH]c(SCC(=O)N4CCC(C)CC4)nc32)cc1,-4,.,5,43*
NC(=O)C1CCN(C2=C(NS(=O)(=O)c3ccc(Br)cc3)C(=O)c3ccccc3C2=O)CC1,19,-2,52*,8
C[C@H](CO)N1C[C@H](C)[C@@H](CN(C)S(=O)(=O)c2cccs2)Oc2ccc(NS(=O)(=O)c3cccs3)cc2C1=O,.,-4,.,-1
O=C(CN1CCC(c2nc3ccccc3s2)CC1)N1CCCCC1,16,38*,1,-4
COc1ccccc1NC(=O)N1CCCCN2[C@@H](CO)[C@H](c3ccc(C#CC4CCCC4)cc3)[C@@H]2C1,.,17*,.,-1
Cc1sc(NC(=O)c2ccco2)c(C(c2ccccc2)N2CCC(C)CC2)c1C (stereo unspecified),3,18*,-2,-1
CN1CCN(C(=O)c2ccc(C(F)(F)F)cc2)CC1,3,6,-2,-3
COC(=O)N(C)C[C@@H]1OCc2ccccc2-c2c(n(C)c3ccccc23)C(=O)N([C@H](C)CO)C[C@@H]1C,.,1,.,2
C[C@@H]1CN([C@H](C)CO)C(=O)c2cc(NC(=O)c3ccncc3)ccc2O[C@H]1CN(C)S(=O)(=O)c1cccs1,.,-2,.,1
C[C@@H]1CN([C@H](C)CO)C(=O)c2cc(NC(=O)NC3CCCCC3)ccc2O[C@@H](C)CCCCO[C@H]1CN(C)S(=O)(=O)c1ccc(Cl)cc1,.,15*,.,-1
O=C(O)COc1ccc2c(c1)O/C(=C\c1cccs1)C2=O,17,8,-1,-4
O=c1[nH]c2ccccc2c(O)c1SCCO,0,18*,3,3
COc1ccc(S(=O)(=O)N2CCCCN3[C@H](C2)[C@H](c2ccc(C#CC(C)C)cc2)[C@@H]3CO)cc1,.,16*,.,-5
SMILES,SUMO HTRF inh,SIRT5 inh,NSD2 HMT inh,CASP6 VEID inh
C#CCOCCOCCOCCNc1nc(N2CCN(C(=O)CCCCCCCCCCNC(=O)Cn3cc(C[C@@H](C)O)nn3)CC2)nc(N2CCN(C(=O)CCCCCCCCCCNC(=O)[C@H](CO)n3cc(CCCSC)nn3)CC2)n1,.,20*,.,0
NC(=O)NCC#Cc1ccc2c(c1)[C@]1(C(=O)N2)[C@H](c2ccccc2OCCO)N2[C@H](c3ccccc3)[C@H](c3ccccc3)OC(=O)[C@H]2[C@@H]1C(=O)N1CCN(c2ncccn2)CC1,.,21*,.,2
Cc1noc(C)c1NC(=O)Nc1ccc2c(c1)C(=O)N([C@H](C)CO)C[C@H](C)[C@@H](CN(C)Cc1ccc(Cl)c(Cl)c1)OCCCC[C@@H](C)O2,.,3,.,-1
Cc1cccc(-c2ccc([C@@H]3[C@@H](CO)N4C(=O)CN(C(=O)NC5CCCCC5)C[C@@H]34)cc2)c1,.,2,.,1
O=C(O)c1cccc(Cn2c(Cl)c(/C=N/NC(=O)c3cc4ccccc4cc3O)sc2=O)c1,.,24*,34,42*
C[C@@H]1CN([C@H](C)CO)C(=O)CCCn2nncc2CO[C@@H]1CN(C)C(=O)c1ccc(N2CCN(C)CC2)cc1,.,-5,.,-7
C[C@H]1CN([C@@H](C)CO)C(=O)c2cc(NC(=O)CCCN(C)C)ccc2O[C@@H]1CN(C)Cc1ccccc1,.,0,.,1
Cc1c(C(=O)N2CCCC2)oc2ccc(Br)cc12,5,1,-6,39*
Cc1cccc(C(=O)Nc2ccc(NC(=O)c3ccccc3)cc2)c1,-1,1,0,0
COc1ccc(N2C(=O)CSC23C(=O)Nc2ccccc23)cc1 (stereo unspecified),-19,.,.,.
O=C(C[C@H]1CC[C@@H]2[C@H](COC[C@H](O)CN2Cc2cccc(F)c2)O1)NCc1cccc(F)c1,.,20*!,.,-3
Cc1ccc(S(=O)(=O)Oc2ccc(/C=C3\C(=N)N4N=C(S(C)(=O)=O)SC4=NC3=O)cc2)cc1,24,12,47,59*
COC(=O)c1ccccc1NC1OC(=O)c2ccccc21 (stereo unspecified),0,-4,-1,1
COc1ccc(-c2cc(C(=O)NC(Cc3cc4ccccc4[nH]3)C(=O)O)c(C)o2)cc1OC (stereo unspecified),30,1,.,48*
N#Cc1c(-c2ccco2)cc(-c2ccccc2)[nH]c1=O,36,0,29,17
CCCN(C)C[C@H]1OCCCC[C@@H](C)Oc2ccc(NC(=O)Nc3ccc(C(F)(F)F)cc3)cc2C(=O)N([C@H](C)CO)C[C@H]1C,.,2,.,0
O=C(C[C@H]1CC[C@H](NC(=O)C2CC2)[C@@H](CO)O1)NC1CCC1,.,-3,.,-1
COc1ccccc1S(=O)(=O)N(C)C[C@@H]1Oc2cc(C#CCC(C)C)ccc2S(=O)(=O)N([C@@H](C)CO)C[C@@H]1C,.,28*,.,-2
C[C@H]1CN([C@@H](C)CO)S(=O)(=O)c2ccc(-c3ccccc3)cc2O[C@H]1CN(C)C,.,8,.,-4
C[C@H](CO)N1C[C@H](C)[C@@H](CN(C)Cc2ccccc2)Oc2cc(C#C[C@@H](C)O)ccc2S1(=O)=O,.,7,.,2
O=C(NC1CCCCC1)N[C@H]1C=C[C@@H](CC(=O)N2CCOCC2)O[C@@H]1CO,.,8,.,37*
C[C@H](CO)N1C[C@H](C)[C@@H](CN(C)C(=O)c2ccc3c(c2)OCO3)Oc2cc(/C=C/c3ccccc3)ccc2S1(=O)=O,.,16*,.,2
Cc1ccc(S(=O)(=O)N(C)C[C@H]2OCCCC[C@@H](C)Oc3ccc(N(C)C)cc3C(=O)N([C@@H](C)CO)C[C@H]2C)cc1,.,3,.,2
CN(C)CC(=O)N[C@@H]1CC[C@@H](CCNC(=O)C2CCCCC2)O[C@H]1CO,.,-1,.,1
O=S(=O)(c1ccc(F)cc1)N1CCCCN2[C@H](CO)[C@H](c3ccc(C#CC4CCCC4)cc3)[C@H]2C1,.,22*,.,1
N#Cc1c(NC(=O)c2ccccc2Cl)n(Cc2ccccc2)c2nc3ccccc3nc12,100*,-3,98*,100*
